In PubChem BioAssay:
The source made the active and inactive calls.

Legend:
Albumin (Bos taurus) = Albumin (Bos taurus) (UniProt P02769); assay: compounds binding labelled BSA control protein – biochemical, small-molecule microarray, Alexa647 label, 635/667 nm fluorescence, artefact control for SMM control protein annotation, profiling panel (AID 1118); conditions: BSA-A647 binding, fluorescence 635 nm, higher = more signal;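 note: score merges 667 nm emission intensity and signal-to-noise per printed compound spot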
[1] = probe aXIP binding to arrayed compounds – biochemical, NeuroSMM set, 635/667 nm fluorescence, primary screen (AID 1119); conditions: small-molecule microarray, higher = more signal, called active from +8 up or from −8 down;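 note: probe is the protein aXip251-270 applied at 1 µg/mL to compound-printed slides; binding of probe to printed compounds measured as 667 nm fluorescence plus signal to noise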
[2] = probe aNOTCH3 binding on compound microarray – biochemical, small-molecule microarray, 635/667 nm fluorescence, primary screen (AID 1120); conditions: higher = more signal;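 note: probe is a biotin-tagged antibody raised against NOTCH3 rather than NOTCH3 protein; score merges spot fluorescence near 667 nm with spot signal to noise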
[3] = probe aNOTCH2 binding on compound microarray – biochemical, small-molecule microarray, 635/667 nm fluorescence, primary screen (AID 1121); conditions: higher = more signal;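 note: score merges feature fluorescence read at 667 nm with its signal to noise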
[4] = molecular target: Carbonic anhydrase 2 (Homo sapiens) (UniProt P00918); assay: compounds binding carbonic anhydrase 2 – biochemical, small-molecule microarray, Alexa647-labelled CAII, profiling panel (AID 1122); conditions: CAII-A647 binding fluorescence, higher = more signal
[5] = COS7 lysate on small-molecule microarray, probe aHis, 635 nm (AID 1123); conditions: COS7 cell lysate, fluorescence, higher = more signal;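 note: z-score combines 667nm fluorescence intensity with signal-to-noise per printed compound spot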
[6] = probe aLAP1 signal on lysate-treated microarray – cell lysate, small-molecule microarray, COS7 lysate, primary screen (AID 1124); conditions: probe aLAP1, fluorescence, higher = more signal;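 note: lysate comes from COS7 cells expressing LAP1 and is applied at 0.3 µg/mL; score merges spot fluorescence near 667 nm with signal-to-noise over triplicate slides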
Sam68 (KHDRBS1) = assay: compounds binding KHDRBS1 protein – biochemical, small-molecule microarray, 635 nm fluorescence, primary screen (AID 1125); conditions: higher = more signal;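 note: score merges 667 nm channel intensity with signal to noise over triplicate slides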
[7] = tested on: Chordin-like protein 2 (CHRDL2); assay: compounds binding chordin-like 2 – biochemical, small-molecule microarray, 635 nm fluorescence, primary screen (AID 1126); conditions: fluorescence 635 nm, higher = more signal;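 note: printed compound slides probed with Chrdl2 protein at 4 µg/mL for 1 h at 4 C; score merges 667 nm emission intensity with signal to noise over three replicate slides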
[8] = molecular target: Concanavalin-A (Canavalia ensiformis) (UniProt P02866); assay: compounds binding concanavalin A lectin – biochemical, small-molecule microarray, Alexa647 label, 635 nm, artefact control for SMM control protein annotation, primary screen (AID 1127); conditions: ConA-A647 binding fluorescence, higher = more signal;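 note: z combines 667 nm emission intensity with signal-to-noise across three replicate slides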
[9] = compounds binding Alexa647 anti-His antibody – biochemical, small-molecule microarray, 635 nm fluorescence, artefact control for SMM control protein annotation, primary screen (AID 1128); conditions: higher = more signal;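 note: score merges feature fluorescence with signal-to-noise for each printed compound spot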
[10] = tested on: Human papillomavirus type 1a E7 protein (residues 1-88); assay: HPV1a E7 small-molecule binders, primary screen, biochemical, small-molecule microarray, residues 1-88, 635 nm (AID 1129); conditions: small-molecule microarray binding, fluorescence 635 nm; higher = more signal
[11] = molecular target: Focal adhesion kinase 1 (Homo sapiens) (UniProt Q05397); assay: PTK2 protein binding on printed compound slides – biochemical, small-molecule microarray, 635/667 nm fluorescence, BSA, DTT, primary screen (AID 1130); conditions: 635 nm fluorescence, higher = more signal;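 note: composite of spot emission at 667 nm and signal to noise over triplicate slides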
[12] = tested on: Fibrinogen (Alexa647-labelled); assay: Alexa647-fibrinogen binding to printed small molecules – biochemical, small-molecule microarray, 635/667 nm fluorescence, artefact control for SMM control-protein annotation, profiling panel (AID 1131); conditions: fibrinogen-A647 binding fluorescence, higher = more signal;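 note: z-score merges 667 nm fluorescence with per-spot signal-to-noise over triplicate slides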
[13] = molecular target: Follistatin (Homo sapiens) (UniProt P19883); assay: FST protein binding to printed compounds – biochemical, small-molecule microarray, 635/667 nm fluorescence, primary screen (AID 1132); conditions: 635 nm fluorescence, higher = more signal
[14] = molecular target: Fibroblast growth factor 2 (Homo sapiens) (UniProt P09038); assay: basic fibroblast growth factor binding to printed compounds – biochemical, small-molecule microarray, 635/667 nm fluorescence, primary screen (AID 1133); conditions: FGF2, fluorescence 635/667, higher = more signal
[15] = JC-1 mitochondrial potential readout, lung cancer cells – cell-based, A549, JC-1 fluorescence, basal, 24 h, 100 nL, profiling panel (AID 1138); conditions: higher = more signal;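 note: A549 lung adenocarcinoma cells under basal conditions with no added stimulus; test concentration not given here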
Lefty1 = Lefty1 protein binding to printed compounds – biochemical, small-molecule microarray, 635/667 nm fluorescence, primary screen (AID 1139); conditions: fluorescence 635/667, higher = more signal
[16] = tested on: wheat germ agglutinin (Triticum aestivum), Alexa647-labelled; assay: Alexa647-WGA lectin binding to printed small molecules – biochemical, small-molecule microarray, 635/667 nm fluorescence, artefact control for SMM control-protein annotation, profiling panel (AID 1140); conditions: WGA-A647 binding, 635 nm fluorescence, higher = more signal;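 note: score merges 667 nm feature emission with signal to noise over triplicate slides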
[17] = molecular target: Luciferin 4-monooxygenase (Photinus pyralis) (UniProt P08659); assay: inhibition of purified Photinus pyralis luciferase – biochemical, luminescence, purified enzyme, 2006 set, primary screen (AID 1141); conditions: purified firefly luciferase, SteadyGlo luminescence, 30 min; higher = more signal, called active from +8 up or from −8 down;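 note: cell-free assay with purified firefly luciferase at 100 ng per well in PBS; test concentration not given here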
Luciferin 4-monooxygenase (Photinus pyralis), sequence (P08659 whole entry, looked up): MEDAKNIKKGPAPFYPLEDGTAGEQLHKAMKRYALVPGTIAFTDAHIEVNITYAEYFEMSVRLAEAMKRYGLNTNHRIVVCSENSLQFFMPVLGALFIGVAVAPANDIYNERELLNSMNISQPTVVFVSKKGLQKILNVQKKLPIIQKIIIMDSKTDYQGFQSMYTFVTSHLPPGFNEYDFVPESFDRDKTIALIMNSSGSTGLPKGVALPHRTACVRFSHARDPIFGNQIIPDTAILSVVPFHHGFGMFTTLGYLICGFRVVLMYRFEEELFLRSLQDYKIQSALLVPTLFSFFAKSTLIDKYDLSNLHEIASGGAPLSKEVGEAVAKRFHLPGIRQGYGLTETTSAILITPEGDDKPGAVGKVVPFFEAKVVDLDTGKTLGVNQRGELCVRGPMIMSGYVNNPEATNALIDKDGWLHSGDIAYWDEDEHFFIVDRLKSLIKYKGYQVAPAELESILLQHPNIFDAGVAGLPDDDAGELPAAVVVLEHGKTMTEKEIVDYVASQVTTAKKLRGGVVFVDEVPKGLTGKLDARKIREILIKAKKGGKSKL

Follistatin (Homo sapiens), sequence (P19883 whole entry, looked up): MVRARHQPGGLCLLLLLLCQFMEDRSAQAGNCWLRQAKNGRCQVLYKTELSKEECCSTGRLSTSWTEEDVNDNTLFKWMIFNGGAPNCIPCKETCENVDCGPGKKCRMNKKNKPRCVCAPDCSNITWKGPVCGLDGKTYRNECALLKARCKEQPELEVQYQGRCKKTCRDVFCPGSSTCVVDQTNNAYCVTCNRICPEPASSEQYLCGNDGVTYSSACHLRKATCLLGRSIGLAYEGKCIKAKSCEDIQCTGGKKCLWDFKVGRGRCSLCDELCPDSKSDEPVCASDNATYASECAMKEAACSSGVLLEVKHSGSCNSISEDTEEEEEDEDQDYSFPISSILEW
Focal adhesion kinase 1 (Homo sapiens), sequence (Q05397 whole entry, looked up): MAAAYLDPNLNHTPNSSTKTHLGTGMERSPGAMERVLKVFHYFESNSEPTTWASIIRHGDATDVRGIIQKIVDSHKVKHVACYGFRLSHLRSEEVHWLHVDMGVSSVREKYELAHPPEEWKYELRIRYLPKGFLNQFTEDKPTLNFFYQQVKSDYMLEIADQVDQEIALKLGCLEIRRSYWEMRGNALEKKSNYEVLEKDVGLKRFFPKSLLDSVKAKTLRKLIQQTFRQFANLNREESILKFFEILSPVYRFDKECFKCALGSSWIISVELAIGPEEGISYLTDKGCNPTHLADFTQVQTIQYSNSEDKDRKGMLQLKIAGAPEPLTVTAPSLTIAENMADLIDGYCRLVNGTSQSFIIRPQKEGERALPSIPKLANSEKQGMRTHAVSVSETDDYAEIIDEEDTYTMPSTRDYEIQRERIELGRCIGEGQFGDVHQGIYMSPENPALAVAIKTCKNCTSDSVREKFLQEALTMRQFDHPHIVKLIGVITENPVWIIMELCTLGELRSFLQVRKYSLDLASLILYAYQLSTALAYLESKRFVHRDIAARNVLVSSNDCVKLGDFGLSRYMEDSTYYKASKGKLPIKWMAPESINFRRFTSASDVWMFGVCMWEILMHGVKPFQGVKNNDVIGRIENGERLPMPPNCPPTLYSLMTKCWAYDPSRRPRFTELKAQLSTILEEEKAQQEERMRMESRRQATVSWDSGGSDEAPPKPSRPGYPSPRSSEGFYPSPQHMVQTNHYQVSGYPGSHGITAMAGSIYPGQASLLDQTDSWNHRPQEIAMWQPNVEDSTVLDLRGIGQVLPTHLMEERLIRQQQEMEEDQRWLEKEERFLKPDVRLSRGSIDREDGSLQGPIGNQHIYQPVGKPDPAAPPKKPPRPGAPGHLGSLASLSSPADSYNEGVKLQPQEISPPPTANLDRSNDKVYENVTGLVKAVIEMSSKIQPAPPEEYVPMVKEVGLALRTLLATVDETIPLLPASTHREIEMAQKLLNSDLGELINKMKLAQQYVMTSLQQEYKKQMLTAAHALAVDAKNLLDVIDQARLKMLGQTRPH
Concanavalin-A (Canavalia ensiformis), sequence (P02866 whole entry, looked up): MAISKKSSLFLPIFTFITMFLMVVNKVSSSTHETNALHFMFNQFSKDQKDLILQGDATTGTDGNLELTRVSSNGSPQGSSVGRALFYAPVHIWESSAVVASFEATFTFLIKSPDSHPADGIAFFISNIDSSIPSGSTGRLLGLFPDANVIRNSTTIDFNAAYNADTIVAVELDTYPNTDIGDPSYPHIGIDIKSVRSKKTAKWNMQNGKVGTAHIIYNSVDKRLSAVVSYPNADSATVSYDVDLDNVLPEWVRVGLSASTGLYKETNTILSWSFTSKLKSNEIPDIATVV
Fibroblast growth factor 2 (Homo sapiens), sequence (P09038 whole entry, looked up): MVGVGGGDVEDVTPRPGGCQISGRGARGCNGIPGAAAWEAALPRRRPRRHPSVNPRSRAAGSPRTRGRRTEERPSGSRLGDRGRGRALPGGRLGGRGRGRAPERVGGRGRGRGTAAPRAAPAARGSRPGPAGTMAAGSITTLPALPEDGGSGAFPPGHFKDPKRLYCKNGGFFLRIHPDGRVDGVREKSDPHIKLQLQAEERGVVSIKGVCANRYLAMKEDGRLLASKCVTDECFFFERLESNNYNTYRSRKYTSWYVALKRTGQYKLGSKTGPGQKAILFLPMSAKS
Albumin (Bos taurus), sequence (P02769 whole entry, looked up): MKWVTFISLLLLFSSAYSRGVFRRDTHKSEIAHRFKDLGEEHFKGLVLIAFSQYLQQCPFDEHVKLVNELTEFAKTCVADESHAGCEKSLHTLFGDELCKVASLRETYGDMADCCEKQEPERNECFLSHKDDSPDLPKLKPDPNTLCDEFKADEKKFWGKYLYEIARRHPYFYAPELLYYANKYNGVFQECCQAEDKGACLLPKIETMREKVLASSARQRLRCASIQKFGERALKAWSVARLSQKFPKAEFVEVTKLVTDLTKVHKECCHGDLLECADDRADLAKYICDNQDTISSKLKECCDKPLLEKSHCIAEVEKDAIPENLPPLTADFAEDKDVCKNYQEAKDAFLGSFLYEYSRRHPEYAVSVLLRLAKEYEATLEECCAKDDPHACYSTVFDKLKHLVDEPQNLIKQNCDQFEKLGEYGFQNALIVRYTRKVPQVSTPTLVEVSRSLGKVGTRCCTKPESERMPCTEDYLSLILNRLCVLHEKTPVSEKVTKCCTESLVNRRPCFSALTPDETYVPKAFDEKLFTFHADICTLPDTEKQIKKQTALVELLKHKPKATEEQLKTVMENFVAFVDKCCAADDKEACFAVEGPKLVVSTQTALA

| Structure (SMILES) | composite z-score (Albumin (Bos taurus)) | composite Z-score [1] | composite z-score [2] | composite z-score [3] | composite z-score [4] | composite z-score [5] | composite z-score [6] | composite z-score (Sam68 (KHDRBS1)) | composite z-score [7] | composite z-score [8] | composite z-score [9] | composite z-score [10] | composite z-score [11] | composite z-score [12] | composite z-score [13] | composite z-score [14] | z-score [15] | composite z-score (Lefty1) | composite z-score [16] | z-score [17] |
| --- | --- | --- | --- | --- | --- | --- | --- | --- | --- | --- | --- | --- | --- | --- | --- | --- | --- | --- | --- | --- |
| COC(=O)[C@H](Cc1ccccc1)NC(=O)[C@@H](C)CO | 0.317 | 0.047 (inactive) | 0.226 | -0.181 | 0.465 | 0.207 | 0.143 | 0.48 | 0.501 | -1.01 | 0.0868 | -0.196 | -0.233 | 0.115 | 1.28 | 0.592 | -1.2 | 1.5 | 0.821 | 0.716 (inactive) |
| CC(C)=NOC(C)CN1CCCc2nc(C)c(C)cc21 (stereo not given) | 0.297 | 0.672 (inactive) | 0.0482 | 0.0037 | 0.449 | 1.31 | 1.37 | 0.669 | 0.74 | 0.788 | -0.0115 | 0.964 | 0.232 | 0.484 | 0.724 | 0.753 | 0.354 | 0.947 | 0.323 | 0.57 (inactive) |
| COc1ccc(OC[C@@H](CO)OC)cc1 | -0.151 | 0.675 (inactive) | -0.0865 | -0.118 | -0.148 | -0.206 | -0.295 | 0.14 | 0.175 | 0.0261 | 0.324 | 0.0896 | 0.172 | 0.227 | 0.649 | 0.205 | 0.754 | 0.356 | -0.254 | -0.531 (inactive) |
| CC(C)CON=C1[C@H]2CCn3c(=O)n(C)c(=O)n3[C@H]2[C@H](O)[C@@H]2O[C@H]12 | -0.0213 | -0.483 (inactive) | 0.236 | -0.139 | -0.148 | -0.818 | 0.854 | 0.471 | 0.783 | 0.328 | 0.457 | 0.398 | 0.0335 | 0.413 | 0.581 | 0.411 | 0.563 | 1.02 | 0.324 | -0.571 (inactive) |
| COC(=O)[C@H](C)NC(=O)CCC1CC(OC(=O)NCCc2ccc(F)cc2)CC2(CCCC(COC(=O)NCCOc3ccccc3)O2)O1 (stereo not given in full) | 0.752 | 0.59 (inactive) | -0.029 | -0.0921 | 0.282 | 1.21 | -0.0401 | 1.31 | 1.03 | 1.02 | 0.989 | 1.16 | 0.821 | 0.659 | 0.826 | 0.307 | 1.08 | 1.41 | 0.309 | 0.549 (inactive) |
| C[C@@H]1CC[C@H]2C(=O)OC(CN3C(=O)c4ccccc4C3=O)CN2[C@H]1c1ccc(Br)cc1 (stereo not given in full) | 0.808 | 0.372 (inactive) | -0.0984 | 0.178 | 0.305 | 0.787 | 0.376 | 0.438 | 0.333 | 0.781 | 0.194 | 0.731 | 0.246 | 0.377 | -0.145 | -0.204 | 0.0226 | 0.117 | 0.681 | -0.796 (inactive) |
